The values that follow come from PubChem BioAssay (NCI).

Each structure is given as a SMILES string. About 83,000 compounds went through this panel and 20% of them were active in at least one assay; those are over-represented in the sample as a whole.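 Activity criterion: percent growth below 10, measured after cells in 96-well plates were exposed to a single compound concentration for 48 hours.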 Values without a mark were called inactive. Activity calls are given as the source filed them.

Among the test systems are SK-MEL-2 melanoma; EKVX NSCLC; SN12C renal; UO-31 renal; TK-10 renal; ACHN renal; CAKI-1 renal; A498 renal; CCRF-CEM leukemia; MOLT-4 leukemia; RPMI-8226 leukemia; OVCAR-8 ovarian; OVCAR-5 ovarian; OVCAR-4 ovarian; SK-OV-3 ovarian; IGROV1 ovarian; OVCAR-3 ovarian; HS 578T breast; NCI/ADR-RES ovarian; SR leukemia.
Holding throughout (assay): NCI-60 one-dose screen, 48 h (100 = growth as untreated, 0 = no growth, -100 = all killed)
Holding throughout (conditions): 10 µM unless noted

With `COC(=O)c1c2c(c(C)[n+]([O-])c1C)C(=O)C(NCc1cccc(Cl)c1)=CC2=O`, the growth was 33.7% in the experiment with SK-MEL-2 melanoma; 46.2% in the experiment with EKVX NSCLC; 0.796% (active) in the experiment on SN12C renal; 50.6% with UO-31 renal; 73.5% in the experiment on TK-10 renal; 26.6% with ACHN renal. Besides, the growth is 42.2% with CAKI-1 renal; 106% in the experiment with A498 renal; 17.5% with CCRF-CEM leukemia; -12.6% (active) with MOLT-4 leukemia; 26.9% in the experiment with RPMI-8226 leukemia; -5.76% (active) with OVCAR-8 ovarian. Also, the growth with OVCAR-5 ovarian was 40.6%; in the experiment with OVCAR-4 ovarian, -76% (active); with SK-OV-3 ovarian, 81.3%; with IGROV1 ovarian, 2.76% (active); in the experiment on OVCAR-3 ovarian, -23.9% (active); with HS 578T breast it was 79.1%. Besides, the growth with NCI/ADR-RES ovarian was 0.849% (active).

With `Nc1nc(N)c2c(n1)NC(c1cccc(Nc3ccnc4cc(C(F)(F)F)ccc34)c1)CC(c1ccc(Br)cc1)=N2` (configuration not stated), the growth in the experiment on SK-MEL-2 melanoma was 52.4%; in the experiment on EKVX NSCLC it was 51.5%; with SN12C renal it was 63%; in the experiment with UO-31 renal, 62.2%; in the experiment with TK-10 renal, 96.8%; with ACHN renal, 82%. In addition, the growth with CAKI-1 renal was 48.6%; with A498 renal it was 77.1%; in the experiment on CCRF-CEM leukemia, 17%; with SR leukemia, 0.0412% (active); in the experiment with RPMI-8226 leukemia, 5.34% (active); with OVCAR-8 ovarian it was 66%. Besides, the growth in the experiment on OVCAR-5 ovarian was 107%; in the experiment on OVCAR-4 ovarian it was 77.5%; with SK-OV-3 ovarian, 57.2%; with IGROV1 ovarian it was 58.8%; in the experiment with OVCAR-3 ovarian it was 38.1%; in the experiment on HS 578T breast, 68.4%. Besides, the growth in the experiment on NCI/ADR-RES ovarian is 56.5%.

With `COC(=O)N1CC(Oc2ccccn2)C2CC1c1ccccc1O2` (configuration not stated), the growth is 116% in the experiment with SK-MEL-2 melanoma; 104% in the experiment with EKVX NSCLC; 93% with SN12C renal; 88.6% in the experiment on UO-31 renal; 98.2% in the experiment with TK-10 renal; 95.7% in the experiment with ACHN renal. Moreover, the growth in the experiment with CAKI-1 renal is 93.3%; in the experiment with A498 renal, 83.4%; in the experiment with CCRF-CEM leukemia, 87.8%; with SR leukemia, 94.8%; in the experiment on RPMI-8226 leukemia, 85.6%; in the experiment on OVCAR-8 ovarian it was 98.7%. In addition, the growth was 107% in the experiment on OVCAR-5 ovarian; 103% in the experiment on OVCAR-4 ovarian; 103% in the experiment on SK-OV-3 ovarian; 120% in the experiment with IGROV1 ovarian; 110% in the experiment with OVCAR-3 ovarian; 86% in the experiment with HS 578T breast. For the same compound, the growth in the experiment with NCI/ADR-RES ovarian was 98.5%.

For the compound `CC1(C)[C@@H](O[C@@H]2OC[C@@H](O[C@@H]3O[C@H](CO)[C@@H](O)[C@H](O)[C@H]3O[C@@H]3OC[C@@H](O)[C@H](O)[C@H]3O)[C@H](O)[C@H]2O[C@@H]2O[C@H](CO)[C@@H](O)[C@H](O)[C@H]2O)CC[C@]2(C)[C@H]3CC[C@]45OC[C@@]6(CC[C@](C)(C=O)C[C@H]64)[C@H](O)C[C@@]5(C)[C@]3(C)CC[C@@H]12`, the growth was -90.2% (active) in the experiment with SK-MEL-2 melanoma; -65.4% (active) in the experiment on EKVX NSCLC; -72.6% (active) with SN12C renal; -88.7% (active) in the experiment with UO-31 renal; -92.2% (active) in the experiment on TK-10 renal; -93.7% (active) in the experiment with ACHN renal. The growth in the experiment on CAKI-1 renal was -91.5% (active); in the experiment with A498 renal it was -89.9% (active); with CCRF-CEM leukemia it was -40.9% (active); with MOLT-4 leukemia, -53.5% (active); with RPMI-8226 leukemia, -44% (active); in the experiment on OVCAR-8 ovarian it was -48.9% (active). For the same compound, the growth in the experiment with OVCAR-5 ovarian is -76.8% (active); with SK-OV-3 ovarian, -98.4% (active); in the experiment with IGROV1 ovarian, -71.7% (active); in the experiment with OVCAR-3 ovarian it was -72.6% (active); with HS 578T breast it was -31.2% (active); in the experiment with NCI/ADR-RES ovarian, -21.7% (active).

Turning to `CCN1CCN(CC(=O)Nc2nc3ccc(NCc4ccc(F)cc4)cc3s2)CC1`, the growth in the experiment on SK-MEL-2 melanoma was 106%; in the experiment with EKVX NSCLC it was 86.6%; in the experiment with SN12C renal, 88.5%; in the experiment on UO-31 renal, 75.6%; in the experiment with TK-10 renal, 105%; with ACHN renal, 94.7%. Moreover, the growth in the experiment on CAKI-1 renal is 89.9%; in the experiment on A498 renal, 95.2%; in the experiment with CCRF-CEM leukemia it was 87%; in the experiment with SR leukemia, 80.2%; in the experiment on RPMI-8226 leukemia, 77.3%; with OVCAR-8 ovarian it was 95.6%. Moreover, the growth in the experiment on OVCAR-5 ovarian was 94.8%; with OVCAR-4 ovarian, 84%; in the experiment with SK-OV-3 ovarian, 105%; in the experiment with IGROV1 ovarian, 103%; in the experiment with OVCAR-3 ovarian it was 99.4%; in the experiment with HS 578T breast, 92.9%. The growth with NCI/ADR-RES ovarian was 92.2%.

Regarding `COc1ccc(/C=C/C(=O)c2cc(OC)c(OC)c(OC)c2)cc1OCC(=O)Nc1nc2ccc(OC(F)(F)F)cc2s1`, the growth was 45.7% in the experiment with SK-MEL-2 melanoma; 62.1% with EKVX NSCLC; 19.1% in the experiment on SN12C renal; 3.8% (active) with UO-31 renal; -6.47% (active) in the experiment with TK-10 renal; -1.17% (active) in the experiment on ACHN renal. For the same compound, the growth is 9.57% (active) in the experiment with CAKI-1 renal; 68.1% in the experiment on A498 renal; 20.4% with CCRF-CEM leukemia; 0.429% (active) with MOLT-4 leukemia; 6.47% (active) in the experiment on RPMI-8226 leukemia; 3.67% (active) in the experiment on OVCAR-8 ovarian. The growth with OVCAR-5 ovarian was 96.3%; in the experiment with OVCAR-4 ovarian, -7.18% (active); with SK-OV-3 ovarian it was -11.8% (active); in the experiment on IGROV1 ovarian it was -1.97% (active); in the experiment on OVCAR-3 ovarian, -77.3% (active); in the experiment on HS 578T breast it was -20.8% (active). Further, the growth in the experiment with NCI/ADR-RES ovarian is -13.5% (active).

For the compound `C=C1C(=O)O[C@H]2[C@H]1CC/C(CNC(=O)c1c[nH]c3ccc(F)cc13)=C\CC[C@@]1(C)O[C@@H]21`, the growth in the experiment on SK-MEL-2 melanoma was 45.1%; in the experiment on EKVX NSCLC, 60.3%; in the experiment with SN12C renal it was 47.5%; in the experiment on UO-31 renal it was -79.2% (active); in the experiment on TK-10 renal, -51.7% (active); with ACHN renal, -18% (active). Moreover, the growth was 16.2% with CAKI-1 renal; 15.4% with A498 renal; -21% (active) in the experiment on CCRF-CEM leukemia; -28.2% (active) with SR leukemia; -20.8% (active) in the experiment on RPMI-8226 leukemia; -33.3% (active) with OVCAR-8 ovarian. In addition, the growth was 19.6% in the experiment with OVCAR-5 ovarian; 49% with OVCAR-4 ovarian; 81.7% in the experiment with SK-OV-3 ovarian; 41.7% in the experiment on IGROV1 ovarian; -36.7% (active) with OVCAR-3 ovarian; 44% in the experiment with HS 578T breast. In the experiment with NCI/ADR-RES ovarian, the growth was 56.3%.
